PubChem BioAssay (NCI)
Compounds without any hit were thinned out: in the full panel of roughly 79,000, 15% have a hit. No stated cut-off is given here; in the data, active means growth inhibition above about 70%; inactive means the rest.

What was measured:
[1] = NCI Yeast Anticancer Drug Screen. Data for the rad50 strain (AID 155);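 further: 0% = growth of vehicle-only cultures of the same strain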; conditions: S. cerevisiae rad50 strain growth inhibition; at 50.0 µM; stronger effect = higher value
Method in brief: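 Readout: growth inhibition relative to vehicle-treated cultures. Compound exposure was carried out in a genetically defined yeast strain deficient in DNA damage repair.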

[2] = NCI Yeast Anticancer Drug Screen. Data for the mec2-1 strain (AID 157); conditions: S. cerevisiae mec2-1 strain, at 50.0 µM, stronger effect = higher value
Method in brief: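 Mutant yeast (mec2-1) grown with compound; growth inhibition relative to vehicle control reported.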

[3] = NCI Yeast Anticancer Drug Screen. Data for the sgs1 mgt1 strain (AID 161);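 further: 0% = growth of cultures given vehicle only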; conditions: S. cerevisiae sgs1 mgt1 strain, at 50.0 µM, stronger effect = higher value
Method in brief: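 Growth of a repair-deficient yeast mutant was monitored after compound treatment and expressed as inhibition relative to vehicle-treated cultures.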

[4] = NCI Yeast Anticancer Drug Screen. Data for the cln2 rad14 strain (AID 165);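 further: 0% = growth equal to vehicle treated cultures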; conditions: S. cerevisiae cln2 rad14 strain, at 50.0 µM, stronger effect = higher value
Method in brief: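 Readout is yeast growth inhibition versus vehicle-treated controls, using a strain with cln2 and rad14 alterations exposed to compound.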

[5] = NCI Yeast Anticancer Drug Screen. Data for the bub3 strain (AID 167); conditions: S. cerevisiae bub3 mutant strain, at 50.0 µM, stronger effect = higher value
Method in brief: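 Readout: yeast growth inhibition, expressed relative to vehicle-only wells. The test organism is a mutant strain from a panel with lesions in DNA repair or checkpoint genes.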

[6] = NCI Yeast Anticancer Drug Screen. Data for the mlh1 rad18 strain (AID 175); conditions: S. cerevisiae mlh1 rad18 strain growth inhibition; at 50.0 µM; stronger effect = higher value
Method in brief: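 Genetically defined yeast (DNA repair-deficient) exposed to compounds; growth inhibition determined relative to vehicle.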

Measured: growth inhibition

COC1CC2CC1C1COCC21 (stereo unspecified)
inactive: [1] 7.15% | [2] -4.05% | [3] -19.9% | [4] -12.4% | [5] -12.4% | [6] -7.6%

COCCCNC1=C(C#N)C(=O)NC(c2cccs2)S1 (stereo unspecified)
inactive: [1] 2% | [2] 0.15% | [3] 3.45% | [4] 1.25% | [5] 5.3% | [6] -34.8%

CCCCCCCS(=O)(=O)CCCCC(=O)O
inactive: [1] -17.4% | [2] -5.85% | [3] -7% | [4] -3.35% | [5] 6.7% | [6] -9.5%

CC=C1C(C(=O)O)C1C(=O)O (stereo unspecified)
inactive: [1] 16.9% | [2] 20.8% | [3] -5.2% | [4] -23.2% | [5] 15.3% | [6] -4.4%

Nc1nc2c([nH]c(=O)n2C2OC(CO)C(O)C2O)c(=O)n1N (stereo unspecified)
inactive: [1] 16.1% | [2] 6.2% | [3] 18.8% | [4] -13% | [5] 9.95% | [6] 5.2%

O=C(NCCc1c[nH]c2ccccc12)C1CCCCC1
inactive: [1] -3.65% | [2] -5.45% | [3] 7.85% | [4] -25.6% | [5] 14.1% | [6] -10.1%

COc1ccc(N=c2nc3n4c(c(Br)cc(Br)c4n2)NC(C(Br)(Br)Br)=N3)cc1
inactive: [1] 1.7% | [2] 1.2% | [3] 6.25% | [4] -15.3% | [5] 4.35% | [6] 41.1%

CC1(C)OC2C(CO)OC(n3cnc4c(=S)nc(N)[nH]c43)C2O1 (stereo unspecified)
inactive: [1] 18.6% | [2] 12.8% | [3] 2.5% | [4] -24.1% | [5] 12.5% | [6] 21.7%

CC(=O)NC(CCCCNC(=O)OCc1ccccc1)C(=O)O (stereo unspecified)
inactive: [1] -22.9% | [2] -12.9% | [3] -22.6% | [4] 11.9% | [5] -12.8% | [6] -32.8%

OC(CC(c1ccccc1)c1cccc2ccccc12)(c1ccccc1)c1ccccc1 (stereo unspecified)
inactive: [1] -12.8% | [2] -17.9% | [3] -14.6% | [4] -7.65% | [5] -28.4% | [6] 3.3%

Nc1nc(N)nc(-c2cc(Br)ccc2N)n1
inactive: [1] 51.6% | [2] -0.3% | [3] 12.4% | [4] 19.1% | [5] 30.4% | [6] 7.5%

O=C(O)/N=N\C(=O)O
inactive: [1] -36.9% | [2] -23.9% | [3] -19.4% | [4] -5.05% | [5] -26.4% | [6] -27.2%

[O-][N+]1=C(c2ccccc2)C(c2ccccc2)C(c2ccccc2)O1 (stereo unspecified)
inactive: [1] -13.4% | [2] 1.05% | [3] -2.4% | [4] -6% | [5] -19.1% | [6] 11.2%

C[S+]1CC2C3CC(C#N)C(C3)C2C1 (stereo unspecified)
inactive: [1] 2.4% | [2] 11.2% | [3] 2.95% | [4] -28.1% | [5] -1.85% | [6] 16.9%

Cc1ccc2c(c1)C=C/C(=C/c1cc[n+](C)c3ccccc13)N2C
inactive: [1] -7.95% | [2] -22.2% | [3] 13.3% | [4] -1.05% | [5] -5.8% | [6] 1.55%

CNCCCc1cc(-c2ccc([N+](=O)[O-])cc2)n[nH]1
inactive: [1] -1.55% | [2] 0.5% | [3] -3.25% | [4] 12.6% | [5] 13.6% | [6] 6.6%

O=C1OC(c2ccccc2)N(C(=O)c2ccccc2)C1Cc1ccc(OCc2ccccc2)cc1 (stereo unspecified)
inactive: [1] -30.5% | [2] -6.4% | [3] -5.65% | [4] -13.7% | [5] 0.95% | [6] 5.75%

CN(NC(=O)c1ccccc1)C(=O)c1ccccc1
inactive: [1] 15.6% | [2] 7.4% | [3] 11.6% | [4] -15% | [5] 6.05% | [6] 3.75%

COc1cc2c3c(c1)nc(C)n3C(=O)C(c1ccccc1)S2 (stereo unspecified)
inactive: [1] -17.6% | [2] -5.3% | [3] -26.3% | [4] 4.1% | [5] 21.6% | [6] -23.6%

O=C(O)c1c2c(nc3ccccc13)Cc1ccccc1-2
inactive: [1] 1% | [2] -0.75% | [3] 10.1% | [4] -0.2% | [5] 17.3% | [6] -39.8%

CN1C(=O)C(O)(c2c3c(c(C4(O)C(=O)N(C)c5ccccc54)c4c2OCO4)OCO3)c2ccccc21 (stereo unspecified)
inactive: [1] 0.45% | [2] -0.6% | [3] -28.2% | [4] -7.35% | [5] -5.2% | [6] 8.95%
